Reference: the antibiotic and cytotoxicity screens of Wong et al. (2023)
The campaign covered roughly 39,000 compounds. About 3,300 (8.5%) were called active. This is one part of a sample in which actives are shown more often than they occur.

system: HepG2; experiment: cytotoxicity call (relative viability < 0.9); conditions: 10 µM

Row | SMILES | cytotoxicity call
1 | C[C@@H]1CN([C@@H](C)CO)S(=O)(=O)c2ccc(C#Cc3ccncc3)cc2O[C@@H]1CN(C)S(=O)(=O)c1ccccc1 | active
2 | C[C@H]1CCCN(C(=O)CCNS(=O)(=O)c2ccc3c(c2)c(=O)n(C)c(=O)n3C)C1 | active
3 | C[C@@H]1CN([C@H](C)CO)C(=O)c2cc(NC(=O)Nc3cccc4ccccc34)ccc2O[C@@H](C)CCCCO[C@@H]1CN(C)Cc1ccccc1 | inactive
4 | Cc1noc(C)c1NC(=O)Nc1cccc2c1O[C@H](CN(C)C(=O)NC(C)C)[C@H](C)CN([C@@H](C)CO)C2=O | inactive
5 | C[C@H](CO)N1C[C@H](C)[C@@H](CN(C)Cc2ccccc2)OCCCC[C@H](C)Oc2ccc(NS(=O)(=O)c3ccc(Cl)cc3)cc2C1=O | inactive
6 | C[C@H](CO)N1C[C@H](C)[C@H](CN(C)C(=O)Nc2ccc(F)cc2)Oc2ccc(NC(=O)Nc3ccc(C(F)(F)F)cc3)cc2CC1=O | inactive
7 | C[C@@H]1CN([C@@H](C)CO)C(=O)c2cc(NC(=O)Nc3ccc(C(F)(F)F)cc3)ccc2O[C@@H](C)CCCCO[C@@H]1CN(C)S(=O)(=O)c1ccccc1 | inactive
8 | FC(F)Oc1cccc2cccnc12 | inactive
9 | CC(CCC(=O)O)C1CCC2C3C(O)CC4CC(O)CCC4(C)C3CCC12C (stereo not given) | inactive
10 | Cc1ccc(S(=O)(=O)Nc2ccc3c(c2)CC(=O)N([C@H](C)CO)C[C@H](C)[C@H](CN(C)Cc2ccc(C(F)(F)F)cc2)O3)cc1 | active
11 | C[C@@H]1CCCCO[C@@H](CN(C)Cc2ccc3c(c2)OCO3)[C@H](C)CN([C@@H](C)CO)C(=O)c2cc(NC(=O)Nc3ccc(C(F)(F)F)cc3)ccc2O1 | active
12 | COc1ccc(O)cc1 | inactive
13 | O=C1CN(S(=O)(=O)Cc2ccccc2)C[C@@H]2[C@H](c3ccc(C#Cc4ccc(F)cc4)cc3)[C@@H](CO)N12 | inactive
14 | Cc1ccc(S(=O)(=O)Nc2ccc3c(c2)C(=O)N([C@H](C)CO)C[C@H](C)[C@@H](CN(C)C(=O)Nc2ccccc2)OCCCC[C@H](C)O3)cc1 | inactive
15 | COc1ccc(S(=O)(=O)N(C)C[C@@H]2Oc3ccc(NC(=O)Cc4ccccc4)cc3CC(=O)N([C@@H](C)CO)C[C@H]2C)cc1 | inactive
16 | C[C@H](CO)N1C[C@H](C)[C@H](CN(C)S(=O)(=O)c2ccccc2)Oc2ccc(NS(=O)(=O)c3cn(C)cn3)cc2CC1=O | inactive
17 | COc1ccc(CN2C[C@H](C)[C@@H](OC)CN(C)C(=O)c3cc(NC(=O)c4nc5ccccc5s4)ccc3OC[C@@H]2C)cc1 | inactive
18 | Cc1ccc(S(=O)(=O)Nc2cccc3c2O[C@H](CN(C)S(C)(=O)=O)[C@@H](C)CN([C@H](C)CO)C3=O)cc1 | inactive
19 | COc1ccc2c3c([nH]c2c1)[C@@H](CO)N(C[C@]13CCN(CC1)C(=O)Nc1cccc(c1)F)C(=O)c1ccccc1 | inactive
20 | C[C@@H]1CCCCO[C@@H](CN(C)C(=O)Nc2cccc3ccccc23)[C@H](C)CN([C@@H](C)CO)C(=O)c2cc(NS(=O)(=O)c3cn(C)cn3)ccc2O1 | inactive
21 | C[C@@H]1CN([C@@H](C)CO)C(=O)c2cc(NC(=O)Nc3ccc(C(F)(F)F)cc3)ccc2O[C@H]1CN(C)Cc1ccc2c(c1)OCO2 | active
22 | C[C@H]1CCCCO[C@@H](CN(C)Cc2ccc3c(c2)OCO3)[C@@H](C)CN([C@@H](C)CO)C(=O)c2cc(NC(=O)Nc3ccccc3)ccc2O1 | active

Row | SMILES | cytotoxicity call
23 | COc1ccc([Si](C)(C)[C@@H]2[C@@H](CC(=O)N3CCC[C@H]3CO)O[C@]3(C(=O)N(Cc4ccc(N5C(=O)c6cccc7cccc5c67)cc4)c4ccccc43)[C@H]2C)cc1 | inactive
24 | C[C@H]1CN([C@@H](C)CO)C(=O)c2cc(C#CCN(C)C)cnc2O[C@H]1CN(C)S(C)(=O)=O | inactive
25 | C[C@H](CO)N1C[C@H](C)[C@H](CN(C)Cc2ccc(C(F)(F)F)cc2)OCCCC[C@H](C)Oc2ccc(NS(=O)(=O)c3cccs3)cc2C1=O | active
26 | Cc1noc(C)c1NC(=O)N(C)C[C@@H]1Oc2cc(C#CCN(C)C)ccc2S(=O)(=O)N([C@@H](C)CO)C[C@@H]1C | inactive
27 | COCC(=O)Nc1ccc2c(c1)C(=O)N(C)[C@H]1CC[C@H](CC(=O)N3CCc4ccccc4C3)O[C@H]1CO2 | active
28 | C[C@@H]1CCCCO[C@@H](CN(C)C(=O)Nc2ccc(C(F)(F)F)cc2)[C@@H](C)CN([C@H](C)CO)C(=O)c2cc(NC(=O)CCC(F)(F)F)ccc2O1 | inactive
29 | C[C@H]1CCCCO[C@@H](CN(C)C(=O)Nc2ccc(C(F)(F)F)cc2)[C@@H](C)CN([C@@H](C)CO)C(=O)c2cc(NC(=O)c3ccccc3)ccc2O1 | inactive
30 | C[C@H](CO)N1C[C@H](C)[C@H](CN(C)Cc2ccc(Oc3ccccc3)cc2)Oc2ncc(-c3cccnc3)cc2C1=O | inactive
31 | O=C(CCc1cn(CC(=O)N2CCC3(CC2)C(=O)NCN3c2ccccc2)nn1)NO | active
32 | CC(C)NC(=O)Nc1ccc2c(c1)CC(=O)N([C@H](C)CO)C[C@H](C)[C@@H](CN(C)Cc1ccc(Oc3ccccc3)cc1)O2 | inactive
33 | C=C(C)[C@@H]1CC[C@]2(COC(C)=O)CC[C@]3(C)[C@H](CC[C@@H]4[C@@]5(C)CC[C@H](OC(C)=O)C(C)(C)[C@@H]5CC[C@]43C)[C@@H]12 | inactive
34 | Cl.Cl.NCCNCCNCCN | inactive
35 | CCCN(C)C[C@H]1OCCCC[C@@H](C)Oc2ccc(NS(=O)(=O)c3cn(C)cn3)cc2C(=O)N([C@@H](C)CO)C[C@@H]1C | inactive
36 | Cn1cnc(-c2cc3nccc(Oc4ccc(NC(=S)NC(=O)Cc5ccccc5)cc4F)c3s2)c1 | inactive
37 | C[C@H](CO)N1C[C@H](C)[C@H](CN(C)Cc2ccncc2)Oc2ccc(NS(=O)(=O)c3cn(C)cn3)cc2CC1=O | inactive
38 | C[C@@H]1CN([C@@H](C)CO)C(=O)c2cc(NS(=O)(=O)c3ccc(Cl)cc3)ccc2O[C@@H](C)CCCCO[C@@H]1CN(C)Cc1ccncc1 | inactive
39 | CN1CCN(C(=O)C[C@H]2C[C@H]3c4cc(NS(=O)(=O)c5ccc(F)cc5)ccc4O[C@H]3[C@@H](CO)O2)CC1 | inactive
40 | CO[C@H]1CN(C)C(=O)c2cc(NC(=O)C3CC3)ccc2OC[C@@H](C)N(C(=O)CN2CCOCC2)C[C@@H]1C | inactive
41 | COCCNC(=O)C[C@@H]1CC[C@@H]2[C@H](COC[C@@H](O)CN2C(=O)Nc2ccccc2OC)O1 | inactive
42 | C[C@@H]1CN([C@H](C)CO)C(=O)c2cccc(NC(=O)Nc3ccc(C(F)(F)F)cc3)c2O[C@@H]1CN(C)Cc1ccc(Cl)c(Cl)c1 | active
43 | C[C@H]1CN([C@@H](C)CO)C(=O)c2cccc(NC(=O)c3ccc(-c4nccs4)cc3)c2O[C@@H]1CN(C)Cc1ccc(C(=O)Nc2ccccc2N)cc1 | inactive
44 | COc1ccc(CCNC(=O)[C@@]2(Cc3ccccc3I)c3ccccc3C(=O)N(Cc3ccccc3OC)[C@H]2c2ccc(CO)cc2)cc1 | inactive

Row | SMILES | cytotoxicity call
45 | Cc1noc(C)c1NC(=O)Nc1ccc2c(c1)CC(=O)N([C@H](C)CO)C[C@@H](C)[C@@H](CN(C)Cc1ccc(C(F)(F)F)cc1)O2 | inactive
46 | C[C@@H]1CN([C@H](C)CO)C(=O)c2cccc(NS(=O)(=O)c3ccc(Cl)cc3)c2O[C@H]1CN(C)Cc1ccc(-c2ccccc2)cc1 | inactive
47 | C[C@@H]1CCCCO[C@@H](CN(C)Cc2ccc(C(=O)O)cc2)[C@H](C)CN([C@H](C)CO)C(=O)c2cc(NC(=O)Nc3ccccc3)ccc2O1 | inactive
48 | C[C@H]1CN([C@@H](C)CO)C(=O)c2cc(NC(=O)Nc3cccc4ccccc34)ccc2O[C@H]1CN(C)C(=O)Nc1ccccc1 | active
49 | COC(=O)C1=C(C)NC(C)=C(C(=O)OCCCN2CCC(c3ccccc3)(c3ccccc3)CC2)[C@@H]1c1cccc([N+](=O)[O-])c1 | active
50 | CCC(=O)N(C)C[C@H]1Oc2ncc(C#C[C@H](C)O)cc2C(=O)N([C@H](C)CO)C[C@H]1C | inactive
51 | C[C@@H]1CCCCO[C@H](CN(C)C(=O)Nc2ccccc2)[C@H](C)CN([C@@H](C)CO)C(=O)c2cc(NC(=O)Nc3ccc(C(F)(F)F)cc3)ccc2O1 | inactive
52 | CN1C(=O)c2cc(NS(=O)(=O)c3cccc(F)c3)ccc2OC[C@H]2O[C@@H](CC(=O)NCCN3CCCCC3)CC[C@H]21 | inactive
53 | O=[N+]([O-])c1ccc(/C=C/CN(C/C=C/c2ccc([N+](=O)[O-])cc2)CCNS(=O)(=O)c2cccc3cnccc23)cc1 | inactive
54 | C[C@H]1O[C@@H](O[C@H]2[C@@H](O)C[C@H](O[C@H]3[C@@H](O)C[C@H](O[C@H]4CC[C@@]5(C)[C@H](CC[C@@H]6[C@@H]5CC[C@]5(C)[C@@H](C7=CC(=O)OC7)CC[C@]65O)C4)O[C@@H]3C)O[C@@H]2C)C[C@H](O)[C@@H]1O | active
55 | CC(C)N1C[C@@H](CN(C)Cc2ccc(Oc3ccccc3)cc2)Oc2c(NC(=O)c3ccncc3)cccc2C1=O | active
56 | CCOc1nc(N2CCOCC2)nc(N2CCOCC2)n1 | inactive
57 | C[C@H](CO)N1C[C@H](C)[C@@H](CN(C)S(=O)(=O)c2cn(C)cn2)Oc2ccc(NS(=O)(=O)c3cn(C)cn3)cc2C1=O | inactive
58 | Nc1nc2c(ncn2COC(CO)CO)c(=O)[nH]1.O | inactive
59 | Cc1ccc(S(=O)(=O)Nc2ccc3c(c2)C(=O)N([C@H](C)CO)C[C@H](C)[C@@H](CN(C)C(=O)Cc2ccccc2)OCCCC[C@H](C)O3)cc1 | inactive
60 | CC(C)N1CC=C[C@@]23O[C@@H]4C=CCOC(=O)[C@@H]4[C@H]2C(=O)N([C@@H](C)CO)[C@@H]3C1=O | inactive
61 | C[C@@H]1CN([C@H](C)CO)S(=O)(=O)c2ccc(Br)cc2O[C@H]1CN(C)CC1CCOCC1 | inactive
62 | CC(C)NC(=O)N(C)C[C@H]1Oc2ccc(NC(=O)Cc3ccccc3)cc2CC(=O)N([C@H](C)CO)C[C@H]1C | inactive
63 | O=C1N[C@H](Cc2c[nH]c3ccccc23)COC(=O)[C@@H](Cc2ccc(F)cc2)CCC=CC[C@@H]1CC(=O)N(CCO)Cc1ccccc1 | inactive
64 | COc1cccc(NC(=O)N(C)C[C@H]2Oc3ncc(C#Cc4cccnc4)cc3C(=O)N([C@H](C)CO)C[C@H]2C)c1 | inactive
65 | C[C@@H]1CCCCO[C@@H](CN(C)S(=O)(=O)c2ccccc2)[C@H](C)CN([C@H](C)CO)C(=O)c2cc(NC(=O)Nc3ccc(F)cc3)ccc2O1 | inactive
